The values that follow come from the supplement of paper PMC9446081.

Out of some 39,000 compounds screened, about 220 (0.56%) showed activity. The sample as a whole holds a higher share of actives than the screen did. Values without a mark were called inactive.
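Also: Wild-type cells incubated without shaking, value is the mean of two biological replicates.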

This test deals with Escherichia coli K-12 BW25113. Kind of test: relative growth (OD600 normalised to plate interquartile mean) (fraction); higher = less growth inhibition, active = 0.2 or less. The note with it: 50 µM; LB; incubation time: overnight (16-24 h).
On to `O=S(=O)(O)O.Oc1cccc2cccnc12`, for which the relative growth was 0.0986 (active).

In the case of `CCn1nc(-c2cccnc2)nc2c(=O)n(C)c(=O)nc1-2`, the relative growth is 0.846.

On to `O=C1C=C2C(=CCO[C@@H]2O)O1`, for which the relative growth is 1.

With `CCCCCCCCCCCCCCCC[n+]1ccccc1.[Cl-]`, the relative growth was 0.0713 (active).

Consider `CO[C@@H]1C=C[C@@H]2[C@H]1N2CCO` (stereo partly specified), for which the relative growth is 0.968.

Regarding `CCn1cnc2c(Nc3cccc(Cl)c3)nc(N[C@@H]3CCCC[C@@H]3N)nc21`, the relative growth is 0.943.

In the case of `O=C1CCCC2C3CCCN4CCCC(CN12)C34` (stereo unspecified), the relative growth was 1.05.

Consider `Cc1c(N)nc([C@H](CC(N)=O)NC[C@@H](N)C(N)=O)nc1C(=O)N[C@H](C(=O)N[C@@H](C)[C@H](O)[C@@H](C)C(=O)N[C@@H](C(=O)NCCc1nc(-c2nc(C(=O)NCCC[S+](C)C)cs2)cs1)[C@@H](C)O)[C@@H](O[C@H]1O[C@H](CO)[C@H](O)[C@@H](O)[C@H]1O[C@H]1O[C@H](CO)[C@@H](O)[C@H](OC(N)=O)[C@@H]1O)c1c[nH]cn1`, for which the relative growth is 0.0355 (active).

On to `CN1CC(=O)N(c2cccnc2)C[C@]12CCNC2`, for which the relative growth was 0.998.

On to `CC(=O)OC[C@]12CCC(C)=C[C@H]1O[C@@H]1[C@H](O)[C@@H](OC(C)=O)[C@@]2(C)[C@]12CO2`, for which the relative growth was 0.969.

As for `C[N+](C)(C)CCCl`, the relative growth is 1.

With `O=[N+]([O-])c1ccc(N(CCO)CCO)c2c1no[n+]2[O-]`, the relative growth is 0.0367 (active).

Take `CC1OC(OC2CCC3(C=O)C4CCC5(C)C(C6=CC(=O)OC6)CCC5(O)C4CCC3(O)C2)C(O)C(O)C1O` (stereo unspecified): the relative growth is 1.15.

For the compound `CCC(=O)CCCCC[C@@H]1NC(=O)[C@H]2CCCCN2C(=O)[C@H]([C@H](C)CC)NC(=O)[C@H](Cc2cn(OC)c3ccccc23)NC1=O`, the relative growth was 1.

On to `C=C(C)[C@H]1CN[C@H](C(=O)O)[C@H]1CC(=O)O`, for which the relative growth was 0.978.

Consider `C[C@@]1(C(=O)O)[C@H]2CC[C@@H](O2)[C@@]1(C)C(=O)O`, for which the relative growth was 0.979.

As to `COc1c(C[C@@H](C)O)c2c3c(C[C@@H](C)O)c(OC)c(=O)c4c(O)cc5c(c6c(cc(O)c(c1=O)c62)OCO5)c43`, the relative growth is 1.08.

Turning to `C[C@@H](N)Cc1ccc(O)cc1`, the relative growth is 0.992.

With `CC1OC(OC2CC(O)C3(CO)C4C(O)CC5(C)C(C6=CC(=O)OC6)CCC5(O)C4CCC3(O)C2)C(O)C(O)C1O.O.O.O.O.O.O.O.O` (stereo unspecified), the relative growth is 1.01.

With `CC[C@@H](C)NC=C1C(=O)NC(=O)NC1=O`, the relative growth is 1.01.

In the case of `OCCN(CCO)CCO`, the relative growth is 0.97.

As for `CN1[C@@H]2CC[C@H]1C[C@H](O)C2`, the relative growth was 1.

As to `O=C1[O][SbH]23[O]C(=O)[C@H]([O]2)[C@H]2[O][SbH]4([O]C(=O)[C@H]([O]4)[C@H]1[O]3)[O]C2=O`, the relative growth was 0.313.

In the case of `CC(=O)Oc1ccc(Cl)c2cccnc12`, the relative growth is 0.0572 (active).

Consider `C[C@]12C(=O)OC(=O)[C@]1(C)[C@H]1CC[C@H]2O1`, for which the relative growth was 0.97.

`NC(=O)c1cn([C@H]2O[C@@H](CO)[C@H](O)[C@@H]2O)c2ncnc(N)c12`: the relative growth was 0.892.

With `CCn1cc(C(=O)[O-])c(=O)c2cc3c(cc21)OCO3.[K+]`, the relative growth is 0.0482 (active).

On to `CC(=O)N1CCCC[C@]12CCNC2`, for which the relative growth was 0.984.

Turning to `CCCCCCCCCC(=O)O[C@@H]1[C@@H](C)[C@]2(O)[C@@H](C=C(CO)C[C@]3(O)C(=O)C(C)=C[C@@H]23)[C@@H]2C(C)(C)[C@@]12OC(=O)CCCCCCCCC`, the relative growth was 1.03.

As to `CCCN1CC(CSC)CC2c3cccc4[nH]cc(c34)CC21.CS(=O)(=O)O` (stereo unspecified), the relative growth was 1.15.

Consider `C=CCN1C(=O)NC(=O)/C(=C/c2ccco2)C1=O`, for which the relative growth was 0.971.

Consider `CCC(N)C(O)c1ccc(O)c(O)c1.Cl` (stereo unspecified), for which the relative growth is 0.99.

As for `CO[C@H]1[C@@H](O)C[C@@H](O[C@H]2[C@@H](O)C[C@@H](O[C@H]3[C@@H](O)C[C@@H](O[C@H]4CC[C@@]5(C)[C@@H](CC[C@H]6[C@@H]5C[C@@H](O)[C@@]5(C)[C@H](C7=CC(=O)OC7)CC[C@@]65O)C4)O[C@@H]3C)O[C@@H]2C)O[C@@H]1C`, the relative growth is 1.

`CCCCCCCCCCCCCCCC[n+]1ccccc1`: the relative growth is 0.16 (active).

Consider `CC12CCC3C(CCC4CC(=O)CCC43C)C1CCC2=O` (stereo not drawn) ["5alpha-ANDROSTAN-3,17-DIONE"], for which the relative growth was 0.862.

For `CC(C)(C)c1ccc(O)cc1`, the relative growth is 0.998.

Regarding `C=C1[C@@H](C)[C@H]2[C@H](Cc3ccccc3)NC(=O)[C@]23[C@H](OC(C)=O)/C=C/[C@](C)(O)C(=O)[C@@H](C)C/C=C/[C@H]3[C@@H]1O`, the relative growth was 0.976.

For `C[N+](C)(C)CCCCCCCCCC[N+](C)(C)C.[Br-].[Br-]`, the relative growth was 1.05.

`CC12CCC(O)CC1CCC1C2CC(O)C2(C)C(C3=CC(=O)OC3)CCC12O` (stereo unspecified): the relative growth is 0.988.

Turning to `CC12CCC3C(CCC4(O)CC(O)CCC34C=O)C1(O)CCC2C1=CC(=O)OC1` (stereo unspecified), the relative growth is 0.972.

Turning to `CC(=O)[O][Hg][c]1ccccc1`, the relative growth is 0.0564 (active).

With `CNC1C(O)C(OC2C(N)CC(N)C(OC3OC(C(C)O)C(O)C(O)C3N)C2O)OCC1(C)O` (stereo unspecified), the relative growth was 0.0438 (active).

Take `C[C@@H]1CC[C@@]2(OC1)O[C@H]1C[C@H]3[C@@H]4CC=C5C[C@@H](O[C@@H]6O[C@H](CO)[C@@H](O[C@@H]7O[C@@H](C)[C@H](O)[C@@H](O)[C@H]7O)[C@H](O)[C@H]6O[C@@H]6O[C@@H](C)[C@H](O)[C@@H](O)[C@H]6O)CC[C@]5(C)[C@H]4CC[C@]3(C)[C@H]1[C@@H]2C`: the relative growth was 0.913.

Regarding `COP(=S)(OC)Oc1cc(Cl)c(Cl)cc1Cl`, the relative growth was 0.0496 (active).

As to `O=C1C=C2C(=CCOC2O)O1` (stereo unspecified), the relative growth is 0.0434 (active).

On to `COc1cccc2c1C(=O)c1c(O)c3c(c(O)c1C2=O)C[C@@](O)(C(=O)CO)C[C@@H]3O[C@H]1C[C@H](N2CCO[C@H](OC)C2)[C@H](O)[C@H](C)O1`, for which the relative growth is 0.933.

Regarding `CC(=O)OCC1=C(C(=O)O)N2C(=O)[C@@H](NC(=O)CCC[C@@H](N)C(=O)O)[C@@H]2SC1`, the relative growth is 1.02.

`CCOC(=O)c1c(CN2CCN(c3ccccc3)CC2)n(Cc2ccccc2)c2cc(Br)c(O)cc12`: the relative growth was 1.03.

On to `CN(C)[C@@H]1C(=O)C(C(N)=O)=C(O)[C@@]2(O)C(O)=C3C(=O)c4c(O)cccc4[C@](C)(O)[C@H]3C[C@@H]12`, for which the relative growth was 0.0416 (active).

For the compound `CN1CCOC[C@]2(CCCNC2)C1`, the relative growth was 0.994.

Regarding `COc1cc2c(cc1OC)C13CCN4CC5=CCOC6CC(=O)N2C1C6C5CC43` (stereo unspecified), the relative growth was 1.05.

Regarding `CC1OC(OC2C=C3CCC4C(CCC5(C)C(c6ccc(=O)oc6)CCC45O)C3(C)CC2)C(O)C(O)C1O` (stereo unspecified), the relative growth was 0.977.

Regarding `C[C@@H]1O[C@@H](O[C@@H]2C[C@@H](O)[C@]3(CO)[C@H]4[C@H](O)C[C@]5(C)[C@@H](C6=CC(=O)OC6)CC[C@]5(O)[C@@H]4CC[C@]3(O)C2)[C@H](O)[C@H](O)[C@H]1O`, the relative growth is 0.995.

Turning to `O=c1[nH]c2ccccc2n1C1CCN(Cc2ccc(-c3nc4cc5[nH]cnc5cc4nc3-c3ccccc3)cc2)CC1`, the relative growth is 1.09.

In the case of `NCC(=O)c1ccccc1`, the relative growth is 1.

For `Cc1cc(O)c2c(=O)c3c(O)cc(O)c4c5c(O)cc(O)c6c(=O)c7c(O)cc(C)c8c1c2c(c34)c(c78)c65`, the relative growth was 1.61.

With `Oc1cc(Cl)ccc1Oc1ccc(Cl)cc1Cl`, the relative growth was 0.0446 (active).

Turning to `CC(C)C[C@@H]1C(=O)N2CCC[C@@H]2[C@]2(O)O[C@@](NC(=O)[C@@H]3C=C4c5cccc6[nH]cc(c56)C[C@@H]4N(C)C3)(C(C)C)C(=O)N12`, the relative growth is 1.04.

As to `Cc1nc(-c2ccc(-c3ccc(C(=O)N4CCc5cc6c(cc54)C4(CCN(C)CC4)CO6)cc3)c(C)c2)no1`, the relative growth is 0.932.

For the compound `NCCc1cccc2ccccc12`, the relative growth was 1.

As for `[O-][n+]1ccccc1[S][Zn][S]c1cccc[n+]1[O-]`, the relative growth is 0.0506 (active).

In the case of `CNC(=O)Oc1cccc2ccccc12`, the relative growth was 1.05.

As for `COP(=S)(OC)Oc1ccc(Sc2ccc(OP(=S)(OC)OC)cc2)cc1`, the relative growth was 0.986.

`CN(C)C(=O)[C@]1(Cc2ccccc2CN=[N+]=[N-])N=C(c2ccc(OCCCO)cc2)O[C@@H]1c1ccccc1N=[N+]=[N-]`: the relative growth was 1.02.

Take `OCC(Br)(Br)Br`: the relative growth is 1.02.

For `CC1=C[C@H]2O[C@@H]3[C@H](O)[C@@H](O[C@H]4O[C@H](CO)[C@@H](O)[C@H](O)[C@H]4O)[C@](C)([C@@]2(CO)CC1)[C@]31CO1`, the relative growth is 0.947.

Regarding `Cn1ncnc2c(=O)n(C)c(=O)nc1-2`, the relative growth was 0.0341 (active).

`N#Cc1cccnc1`: the relative growth was 1.01.

Regarding `COC(=O)C[C@](O)(CCC(C)(C)O)C(=O)O[C@@H]1C(OC)=C[C@]23CCCN2CCc2cc4c(cc2[C@H]13)OCO4`, the relative growth is 1.02.

As for `CNc1ccc2oc(C[C@H]3O[C@@]4(CC[C@H]3C)O[C@H]([C@H](C)C(=O)c3ccc[nH]3)[C@H](C)C[C@H]4C)nc2c1C(=O)O`, the relative growth is 0.962.

On to `CO[C@H]1C[C@H](O[C@H]2CC[C@]3(C=O)[C@H]4CC[C@]5(C)[C@@H](C6=CC(=O)OC6)CC[C@]5(O)[C@@H]4CC[C@]3(O)C2)O[C@H](C)[C@H]1O`, for which the relative growth was 0.98.
